# Assay results reported in PubChem BioAssay (NCI).
# The panel holds about 79,000 compounds, 15% with a hit somewhere; the sample as a whole holds those more often. Values without a mark were called inactive. Activity calls are given as the source filed them. Cut-off read from the data, not from the text of the source: active = growth inhibition above about 70%; inactive = the rest.
# Experiment: NCI Yeast Anticancer Drug Screen. Data for the cln2 rad14 strain (AID 165);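 note: 0% = growth equal to vehicle treated cultures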
# Conditions: S. cerevisiae cln2 rad14 strain, hits give high values
# Method: Growth inhibition of yeast strains with defined genetic alterations is measured as a screen for potential anti-cancer activity. Selected strains with alterations in DNA damage repair or cell cycle control were exposed to compounds and growth inhibition was measured relative to vehicle treated controls. The strain used in this assay is cln2 rad14
# [1] = at 5.0 µM (retest, dose inferred, filed as 0.5)
# [2] = at 50.0 µM (retest, dose inferred, filed as 5.0)
SMILES,growth inhibition [1],growth inhibition [2],growth inhibition (at 50.0 µM)
c1ccc2c(c1)Cc1c-2nc2ccccc2c1N1CCOCC1,18%,98% (active),34.9%
N#CCCN(CCC#N)c1ccc(C(Sc2ccccc2)C(NC(=O)c2cc([N+](=O)[O-])ccc2Cl)C(=O)Sc2ccccc2)cc1 (configuration not stated),16%,37%,51.6%
O=[N+]([O-])c1ccc(C(Cl)Cc2ccc(Cl)cc2)cc1 (configuration not stated),-8%,61%,62.6%
Cc1[nH]nc(C(F)(F)F)c1N=NN1CCC(C(N)=O)CC1,36%,99% (active),99.5% (active)
CCCCC(CCCC)=NNC(=S)SC,-3%,17%,-27.6%
CCCCCCCCCCCC(C)N (configuration not stated),12%,25%,98% (active)
O=C(Nc1ccccc1)ON=C1CCCCC1,6%,27%,61.8%
CCCCCCCCCCCCCC/[N+]([O-])=C/c1ccc([N+](=O)[O-])o1,8%,13%,29.8%
O=C1/C(=C/c2ccccc2)CN(C(=O)C(F)(F)F)C/C1=C\c1ccccc1,41%,78% (active),42.2%
COc1ccc(/C(Cl)=C(\C=O)c2ccc(Cl)cc2)cc1OC,7%,49%,0.1%
CC(=O)Oc1ccc(C23CC4CC(CC(C4)C2)C3)cc1,-36%,99% (active),96.6% (active)
C(=C\c1cnnc2ccccc12)/c1cccnc1,6%,32%,42.6%
N#C/C(=C\c1ccc(Cl)cc1Cl)C(N)=S,-12%,82% (active),86.8% (active)
CCOC(=O)Cc1nc2ccccc2s1,6%,98% (active),99.2% (active)
